HCV inh – HCV inhibition; Huh7.5.1 HCVcc-Cre infection, luciferase reporter, 44 h; Potency, µM (doses to about 41.8 µM), without a hit: at the highest dose activity change, negative = inhibition, hits mostly inhibitors; 3.4% of 340,000 active; AID 651820; note: potency is the fitted concentration of half-maximal effect
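Infectious HCV cell culture screen: compound-treated cells (1,000/well, pre-plated 4 h) are infected with HCVcc-Cre at roughly 0.5 moi and grown 44 h. Infection is quantified by luciferase signal after 15 min substrate incubation at room temperature.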
HCMV antiviral – human cytomegalovirus inhibition; HFF cells, HCMV-luciferase reporter, 72 h; hits give low values; activity change, negative = inhibition, % at 57.5 µM; 4.5% of 410,000 active; AID 1259415; in the data active = activity change below about -60%; inconclusive = no clear call, values can overlap the other calls; inactive = above about -39%
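After 16 h attachment at 37C, HFF cells received test compound and HCMV-luciferase (1 PFU/cell); reporter luminescence read 72 h later, data normalized against buffer-only and known inhibitor Salinomycin.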
Pf growth 48h – inhibits P. falciparum growth in the first generation, 48 h | 5.9% of 310,000 active | AID 504832 | P. falciparum luciferase growth in erythrocytes, 48 h | Potency, µM (titrated, usually from 28.7 µM), without a hit: at the highest dose activity change, negative = inhibition, hits mostly inhibitors; note: potency is the fitted concentration of half-maximal effect
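A one-generation exposure of luciferase-tagged malaria parasites in RPMI 1640/Albumax erythrocyte culture, 37 C and 5% CO2. Inhibition is inferred from decreased luminescence after adding detection reagent.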
Pf growth 96h – P. falciparum growth inhibition at 96 hours; P. falciparum luciferase reporter growth, 96 h; Potency, µM (series often up to 28.7 µM), inactives show at the highest dose activity change, negative = inhibition, actives largely listed as inhibitors; 6.9% of 320,000 active; AID 504834; note: potency is the fitted concentration of half-maximal effect
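Parasite growth measured via integrated firefly luciferase reporter in P. falciparum. Infected erythrocytes at 2% hematocrit, 0.05% parasitemia final were treated 96 hours at 37 C under 5% CO2, and luminescence was read.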
Active calls of the source: *; u = inconclusive; x = no result shown. An excerpt weighted towards active compounds, which were near 13% of everything screened. Unless noted, calls come from the whole dose curve; as a rule, active = well fitted inhibition curve with a large enough effect; inconclusive = small, poorly fitted or top-dose-only effect, or another doubt; inactive = no such curve, though single readings can be large or run the other way. % is set by controls: 0 for no effect and ±100 for the full control effect.

SMILES	HCV inh	HCMV antiviral	Pf growth 48h	Pf growth 96h
COc1ccc(-n2ncc3c2ncn2nc(-c4ccc(Cl)cc4Cl)nc32)cc1	x	-27	x	x
CCN(Cc1nc2cc(Cl)ccc2c(=O)[nH]1)C(=O)c1cc(C2CC2)nn1-c1ccccc1	10%	-12	u	u
Cc1cccn2c(=O)c(C(=O)N3CCN(c4ccccc4F)CC3)cnc12	x	-29	x	x
COc1cccc(CNC(=O)c2oc3ccc4c(c3c2C)C(=O)CC(C)(C)O4)c1OC	x	-6	x	x
COc1ccccc1N1CCN(C(=O)CCc2nnc3ccc(N4CCC(C)CC4)nn23)CC1	-11%	u	10µM*	-19%
COc1ccc(-n2ccn(Cc3ccccc3Cl)c(=O)c2=O)cc1OC	x	-39	x	x
CCCCCCCCC(=O)Nc1cc(C)ccc1OC	-4%	-13	10µM*	u
O=c1c2cc3c(cc2n(Cc2ccc(Cl)cc2)c(=O)n1Cc1nc(-c2ccccc2)no1)OCO3	x	-2	x	x
CCOc1ccc(-n2c(-c3cccs3)nc3ccccc3c2=O)cc1	u	-66*	1%	9.3µM*
CC(=O)c1ccc(N2CCN(C(=O)c3cc(-c4ccc5c(c4)OCO5)nc4ccccc34)CC2)cc1	u	66	6.6µM*	0%
CCN(c1ccc(OC)cc1)S(=O)(=O)c1cc(-c2cc(C)no2)ccc1C(C)C	13µM*	0	u	8%
O=C1CC2(CCN(C(=O)C3CC(=O)N(c4ccccc4)C3)CC2)Oc2ccccc21 (centres undefined)	-4%	-39	u	9.3µM*
Cc1cccc(Nc2nc(N)c([N+](=O)[O-])c(N3CC(C)OC(C)C3)n2)c1 (centres undefined)	10µM*	10	u	u
O=C1Nc2ccccc2C12NCCc1c2[nH]c2ccccc12 (centres undefined)	14%	41	6.6µM*	x
Cc1c(NC(=O)Nc2ccccc2C(F)(F)F)sc2nc3n(c(=O)c12)CCC(C)CC3 (centres undefined)	x	1	x	x
O=C(c1ccccc1)c1ccccc1NC(=O)C1CCCN1Cc1ccccc1 (centres undefined)	u	-60*	u	u
Cc1cc(C)cc(-n2ccnc2SCC(=O)Nc2nnc(C)s2)c1	x	-5	x	x
CCn1nc(NC(=O)c2cccs2)c2cc3ccccc3nc21	25µM*	-14	-3%	24%
COC(=O)[C@@]12C[C@@H](CC(=O)N3CCN(C(=O)C4CC4)CC3)C(=O)N(Cc3ccc4c(c3)OCO4)C1=CCC(C)(C)C2	x	27	x	x
COc1ccc(OC)c(-c2csc(NC(=O)CSc3ccc([N+](=O)[O-])cc3)n2)c1	10µM*	-32	-16%	0%
CCOC(=O)c1ccc(N2C(=O)c3n[nH]c(-c4cccs4)c3C2c2ccc(O)c(OC)c2)cc1 (centres undefined)	x	-74*	x	x
O=C(Cn1c(SCCOc2ccccc2Cl)nc2ccccc21)N1CCCCC1	x	-15	x	x
Cc1oc(-c2cccc(Cl)c2)nc1CSc1nnc(C)n2c1cc1occc12	x	11	x	x
Cc1ccc(Cn2ccc(NC(=O)c3cc(-c4ccc(F)cc4)on3)n2)cc1	14%	-9	-21%	3.3µM*
COc1ccc(-c2cc3nc(-c4ccccc4)cc(N4CCN(C(C)=O)CC4)n3n2)cc1	x	-37	x	x
SMILES	HCV inh	HCMV antiviral	Pf growth 48h	Pf growth 96h
Cc1[nH]c2ccc(F)cc2c1CCNC(=O)c1cc2cc(Cl)ccc2oc1=O	x	-7	x	x
Cc1ccc(NC(=O)Nc2ccc3c(c2)nc(C)n3C)cc1	u	67	23%	u
CCN1CCN(C(=O)c2cc(S(=O)(=O)N3CCCCC3)ccc2Cl)CC1	x	25	40%	10µM*
COC(=O)c1sc(-c2ccccc2)cc1NC(=O)Nc1ccc(Cl)cc1	x	-16	x	x
O=C(CSc1nnnn1C1CC2CCC1C2)Nc1ccnc2ccccc12 (centres undefined)	-15%	-76*	-11%	29%
COc1ccc(CCNC(=O)CS(=O)(=O)c2cn(CC(=O)N(C(C)C)C(C)C)c3ccccc23)cc1OC	x	-8	u	10µM*
O=C(NC1CCCCC1)C1CC(=O)N(c2ccccc2)C1 (centres undefined)	14%	-8	9%	3.3µM*
CC1C(=O)CCN(C(C)(C)C)C1C (centres undefined)	9%	11	u	8.3µM*
O=C(CSc1nc2ccsc2c(=O)n1Cc1ccccc1F)NCc1ccccc1	x	8	x	x
Nc1nonc1-n1nnc(C(=O)N/N=C/c2ccc(Cl)cc2Cl)c1CN1CCCC1	14%	1	13%	1%
Cc1nnsc1C(=O)Oc1ccc(Cl)cc1	x	4	x	x
CCOC(=O)c1cccc(NS(=O)(=O)c2cc(-c3cnc(C4CC4)o3)ccc2C)c1	x	-24	x	x
CN(Cc1ccccc1)C(=O)CCC1CCN(S(C)(=O)=O)CC1	-6%	26	0%	12µM*
CC(C)(C)c1ccc(O)c(CN2CCN(c3ccccc3)CC2)c1	-4%	-13	2.1µM*	1%
CCC1CCCCN1S(=O)(=O)c1ccc(C(=O)Nc2sc3c(c2C(N)=O)CCC3)cc1 (centres undefined)	x	-31	x	x
CCN(CC)C(=O)Cn1c(=O)n(-c2ccc(Cl)cc2)c(=O)c2c3c(sc21)CCCCC3	x	-5	x	x
C=C1[C@H](C)CN(S(=O)C(C)(C)C)[C@H]1CCO (some centres undefined)	x	-5	x	x
CCC(=Nc1ccccc1OC)C1=C(O)CC(c2ccccc2)CC1=O (centres undefined)	0%	-31	-23%	0.41µM*
CCn1c(NN=O)nc2ccccc21	6.3µM*	-103*	-11%	78%
Cc1ccc(N2CC(NC(=O)/C=C\c3ccc4c(c3)OCO4)CC2=O)cc1 (centres undefined)	x	142	x	x
COc1cnc(N(C)C)nc1Sc1ccc(Cl)cc1	u	-11	-17%	61%
Cc1cccc(C)c1NC(=O)c1cccc2c1C(=O)N(C1CCCCC1)C2	u	x	10µM*	12µM*
Cc1c(C(=O)N2CCCCCC2)c(S(=O)(=O)Nc2ccc(OC(F)(F)F)cc2)c(C)n1C	x	12	x	x
COc1cc2ncnc(Nc3ccc(F)c(Cl)c3)c2cc1OCCCN1CCOCC1	x	x	0.54µM*	x
N#Cc1c(N2CCOCC2)nc(N2CCCCC2)c2c1CCN(C1CCCCC1)C2	-19%	x	x	1.5µM*
Cc1cc(C)n2cc(CSc3ccc(Cl)cc3)nc2n1	-6%	u	30%	-4%

Compound activity as filed in PubChem.
